Results: PubChem BioAssay (NCI)
The panel holds about 79,000 compounds, 15% with a hit somewhere; the sample as a whole holds those more often. Values without a mark were called inactive. Calls of active or inactive are those of the source. Rule as the data show it: active = growth inhibition above about 70%; inactive = the rest.

Columns and labels:
[1] = NCI Yeast Anticancer Drug Screen. Data for the rad50 strain (AID 155);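 also: 0% = growth of vehicle-only cultures of the same strain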; settings: S. cerevisiae rad50 strain growth inhibition; at 50.0 µM; active compounds read high
Summary of the method: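 Inhibition values express reduced yeast growth in compound-treated cultures relative to vehicle-treated controls.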

[2] = NCI Yeast Anticancer Drug Screen. Data for the mec2-1 strain (AID 157); settings: S. cerevisiae mec2-1 strain, at 50.0 µM, active compounds read high
Summary of the method: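 Growth inhibition is read against vehicle-treated controls after compound exposure of the mec2-1 yeast strain, which is defective in DNA damage repair or cell cycle control.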

[3] = NCI Yeast Anticancer Drug Screen. Data for the sgs1 mgt1 strain (AID 161);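 also: 0% = growth of cultures given vehicle only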; settings: S. cerevisiae sgs1 mgt1 strain, at 50.0 µM, active compounds read high
Summary of the method: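 This yeast growth screen uses a strain with defined DNA-repair lesions; compound-treated growth is compared with vehicle-treated growth.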

[4] = NCI Yeast Anticancer Drug Screen. Data for the cln2 rad14 strain (AID 165);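 also: 0% = growth equal to vehicle treated cultures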; settings: S. cerevisiae cln2 rad14 strain, at 50.0 µM, active compounds read high
Summary of the method: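 Growth inhibition, relative to vehicle-treated controls, is the read-out. The test organism is a yeast strain with defined genetic alterations, cln2 rad14.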

[5] = NCI Yeast Anticancer Drug Screen. Data for the bub3 strain (AID 167); settings: S. cerevisiae bub3 mutant strain, at 50.0 µM, active compounds read high
Summary of the method: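 Steps: expose the mutant yeast strain to compound; grow alongside vehicle-treated cultures; measure growth; express inhibition against the vehicle cultures.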

[6] = NCI Yeast Anticancer Drug Screen. Data for the mlh1 rad18 strain (AID 175); settings: S. cerevisiae mlh1 rad18 strain growth inhibition; at 50.0 µM; active compounds read high
Summary of the method: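 Cells of a genetically altered yeast strain, deficient in DNA damage repair, were treated with compound. Their growth was then compared with that of vehicle-treated cultures to give inhibition.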

Row | Compound | growth inhibition [1] | growth inhibition [2] | growth inhibition [3] | growth inhibition [4] | growth inhibition [5] | growth inhibition [6]
1 | COc1ccc2ccccc2c1CN1CCOCCOCCN(Cc2c(OC)ccc3ccccc23)CCOCCOCC1 | -18.1% | -34.5% | -23.4% | -28.1% | 5.75% | -29.4%
2 | O=C(CSCSCC(=O)Nc1ccc(C2=NCCN2)cc1)Nc1ccc(C2=NCCN2)cc1 | 35% | 18.4% | 36.6% | -6.1% | 17.9% | 19.9%
3 | S=C(Nc1ccccc1)N1CCN(c2ccccc2Cl)CC1 | 10.7% | -1.65% | 8.25% | -33.9% | -2.15% | 13.1%
4 | c1ccc(-c2cnn3c(-c4ccccc4)cnnc23)cc1 | -1.65% | -8.1% | -2.55% | 2.8% | 2.8% | 4.65%
5 | C=CCN=C1NC(=O)C(CC(=O)Nc2cccc(Cl)c2)S1 (stereo unspecified) | -41% | -25% | -34.2% | 6.85% | -36.5% | -22.4%
6 | CCN(CC)CCn1c2c3ccccc3ccc2c2oc(=O)c3ccccc3c21 | -13.8% | 6.6% | -14.1% | 19.4% | -7.5% | 7.8%
7 | CC(=O)OC1CCC2(C)C(=CCC3C2CCC2(C)C(/C(C)=N/NC(N)=S)=CCC32)C1 (stereo unspecified) | 58.8% | 55.4% | 67.6% | 49.6% | 37.7% | 54.1%
8 | CC(/C=N/N(C)C1=NCCCN1)=N/N(C)C1=NCCCN1 | 14.3% | 1.6% | -7.35% | -35.6% | -2.55% | 11.2%
9 | O=c1c2ccccc2ncn1C1OC(CO)C(O)C1O (stereo unspecified) | 17.6% | -19.1% | -13.9% | 4.95% | 6.95% | -2.05%
10 | O=C(Nc1ccc(Cl)cc1[N+](=O)[O-])Oc1ccc(-c2ccccc2)cc1 | 23.4% | 58.5% | 48.1% | 8.3% | 78.8% (active) | 66%
11 | ClC(Cl)C1OCCOCCO1 | -16.1% | -9.65% | -9.9% | -57.8% | -0.35% | -5.8%
12 | Cc1ccc(N=c2cc(-c3ccccc3)oc3ccccc23)cc1 | 11.9% | -1.25% | 11.7% | 3.7% | 12.7% | 20.4%
13 | CC(=O)NC1C(OC(C)=O)OC(COC(c2ccccc2)(c2ccccc2)c2ccccc2)C(O)C1OC(C)=O (stereo unspecified) | 63.9% | 47.5% | 5% | 41.2% | 47.2% | 44%
14 | Cc1ccccc1N=C(N)Nc1ccccc1C | -25.5% | -29.9% | -44.3% | 5.7% | -38.7% | -52.4%
15 | CCc1cnc(N)nc1N | -0.6% | 4.75% | 5.85% | 1.95% | 0.95% | 0.65%
16 | NC(=O)COC(=O)c1c(Cl)nc2sccn12 | 7.55% | 5.1% | -13.9% | 4.75% | 24.6% | 19.1%
17 | CCC(=O)CCc1ccc(OC)cc1 | 4.55% | -6.75% | -3.85% | -20.6% | -12.2% | -13.8%
18 | CCOC(=O)C(NC(=O)c1ccccc1)(N1CCOCC1)C(F)(F)F (stereo unspecified) | 25.3% | -20.1% | 8.05% | 15.8% | -3.45% | -44.9%
19 | COc1c(C)c2c(c(C)c1Cl)Oc1c(C=O)c(O)c(Cl)c(C)c1C(=O)O2 | 55% | 25.4% | 44.9% | 23.6% | 29.4% | 54.4%
20 | COc1ccc(-c2cc(C(=O)Nc3cc(Cl)cc(Cl)c3)c3ccccc3n2)cc1 | -13.7% | -18.6% | -25.8% | -0.85% | -17.6% | 1.55%
21 | COc1cc(C(c2ccc(O)c(OC)c2)c2ccc(O)c(OC)c2)ccc1O | 31.9% | 15.2% | 34.6% | 30.1% | 4.95% | 24.9%

Row | Compound | growth inhibition [1] | growth inhibition [2] | growth inhibition [3] | growth inhibition [4] | growth inhibition [5] | growth inhibition [6]
22 | C(/C=C/C=C/Nc1ccc(N=Nc2ccccc2)cc1)=Nc1ccc(N=Nc2ccccc2)cc1 | -32.8% | -38% | -26.3% | -1.65% | -25.8% | -30%
23 | C=C1C(=O)C23CC1C[C@H](OC(C)=O)C2C1(C)C(OC(C)=O)C[C@H](O)C(C)(C)[C@H]1C(O)[C@@H]3OC(C)=O (stereo partly specified) | 9.8% | -3.85% | 3.25% | -2.95% | 24.1% | 20.3%
24 | CC/C(SC)=[N+](\C)[O-] | 3.9% | -6.9% | -23.1% | -5.6% | -20.4% | 4.25%
25 | Cc1ccc(C(=O)c2c[nH]c(=O)[nH]c2=O)cc1 | 9.45% | -20.2% | -6.7% | -6.5% | -3.05% | -21.9%
26 | S=C1NCCN1c1ccc(Cl)cc1 | -16.4% | -16.1% | -20.4% | -21.8% | -30.5% | 5.55%
27 | Nc1ccc(Nc2ccc([N+](=O)[O-])cc2S(=O)(=O)O)cc1 | 9.1% | 4% | -17% | -16.4% | -7.65% | 10.8%
28 | O=C1C(OC(=O)c2ccccc2)=C(OC(=O)c2ccccc2)C(=O)C(OC(=O)c2ccccc2)=C1OC(=O)c1ccccc1 | -7.15% | -1.25% | 13.8% | -22.8% | 2.85% | 2.75%
29 | CC(CO)CCNc1ncnc2c1ncn2CCC(=O)OC(C)(C)C (stereo unspecified) | -27.6% | 16.4% | -21.6% | -20.6% | -1.85% | -9.65%
30 | OCC(O)C(O)C(O)c1nn(-c2ccccc2)c2nc3ccc(Cl)cc3nc12 (stereo unspecified) | -0.8% | 9% | 6.05% | -3.8% | 9.25% | 5.3%
31 | O=C(Cc1ccccc1)OCC(=O)c1ccc(-c2ccccc2)cc1 | -1.05% | 15.1% | 0.9% | 39.8% | 19.1% | -5.15%
32 | CC(C)CCC[C@@H](C)[C@H]1CC[C@@]2(C)[C@@H]3CC[C@@H]4C(=O)CC[C@]4(C)[C@H]3CC[C@]12C | 31.3% | 1.5% | 41.5% | 26.8% | 1.6% | 42.1%
33 | CC(=O)Nc1ccc(C(=O)C=O)cc1 | -1.45% | -4.4% | 4.2% | 26.5% | -13.9% | -40.8%
34 | C[C@H](N)[C@@H](O)/C=C/c1ccccc1 | 8% | -16.9% | -0.05% | -4.7% | -9.7% | -8.7%
35 | C#Cc1cccc(N=Cc2cc(Br)cc(OC)c2O)c1 | -23.4% | -6.7% | 1.3% | 4.8% | 5% | 3.95%
36 | COc1ccc(C2(C(OC)OC)NC(=O)N(Cc3ccccc3)C2=O)cc1 (stereo unspecified) | 2.7% | -10.6% | -4.5% | -49.4% | -11.8% | -10.3%
37 | CC(=O)Nc1ccc(Nc2nc(=O)[nH]c(=O)[nH]2)cc1 | -3.2% | -12.6% | 13.1% | -0.55% | -1.6% | -32.6%
38 | CC1OC(=O)/C(=C\N(C)C)C1=O (stereo unspecified) | 1.25% | 9% | 13.2% | 42.5% | 7.75% | 8.6%
39 | COC(=O)C1(CC(=O)c2ccncc2)NC(=S)NC(=O)C1C#N (stereo unspecified) | 2% | -11.8% | -19.1% | -22.4% | -22.8% | -5.75%
40 | CN1C(=O)C(Cl)(C#N)C(c2ccccc2)N(C)C1c1ccccc1 (stereo unspecified) | 5.7% | 8.05% | 18% | -37.9% | 39.4% | 20.1%
41 | Cc1ccc(S(=O)(=O)/N=[N+](\[O-])c2ccc(N(C)C)cc2)cc1 | -32.4% | -3.35% | -7.55% | -35.7% | -7.8% | -3.35%
